The record followed here is PubChem BioAssay AID493188 (National Center for Advancing Translational Sciences (NCATS), 2011).

Each structure is given as a SMILES string. Records with an inconclusive call do not appear. Activity calls are given as the source filed them. Calls follow the shape of the dose curve; as a rule, active = well fitted inhibition curve with a large enough effect; inconclusive = small, poorly fitted or top-dose-only effect; inactive = flat fitted curve, though single readings scatter.

Chain of Galactokinase (Homo sapiens) (P51570 whole entry, looked up): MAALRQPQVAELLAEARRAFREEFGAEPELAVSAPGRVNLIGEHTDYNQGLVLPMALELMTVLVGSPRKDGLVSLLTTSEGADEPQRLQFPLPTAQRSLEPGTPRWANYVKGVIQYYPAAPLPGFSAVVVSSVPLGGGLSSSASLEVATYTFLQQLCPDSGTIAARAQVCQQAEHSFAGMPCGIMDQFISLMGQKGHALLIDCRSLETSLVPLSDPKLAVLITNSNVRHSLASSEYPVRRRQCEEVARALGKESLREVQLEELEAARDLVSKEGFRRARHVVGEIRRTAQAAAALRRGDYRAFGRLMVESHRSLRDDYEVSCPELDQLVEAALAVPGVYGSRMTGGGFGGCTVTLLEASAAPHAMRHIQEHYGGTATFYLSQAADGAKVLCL

In the test the target is Galactokinase (Homo sapiens) (UniProt P51570). The test can be described thus: Confirmation Assay for Inhibitors of Human Galactokinase (GALK): SAR round 2. The settings on record: Recombinant GALK, Kinase-Glo ATP depletion luminescence; series mostly up to 57.5 µM. The source says:
NIH Molecular Libraries Probe Production Centers Network [MLPCN] NIH Chemical Genomics Center [NCGC] MLPCN Grant: R03 MH085689-01 Assay Submitter (PI): Kent Lai (University of Utah School of Medicine, 50 N Mario Capecchi Drive, Salt Lake City, UT 84132) NCGC Assay Overview Inherited deficiency of galactose-1-phosphate uridyltransferase (GALT) can result in a potentially lethal disorder called Classic Galactosemia (OMIM 230400). Several lines of evidence indicate that an elevated level of galactose-1-phosphate (gal-1-p), the product of galactokinase (GALK), is a major, if not sole, pathogenic mechanism in patients with classic galactosemia. Therefore, finding inhibitors of GALK is a potential novel therapy for this inherent metabolic disease and is the long term goal of this project. Active compounds observed in the qHTS GALK assay (AID: 1868) were cherry picked and re-screened for validation. GALK (provided by Kent Lai) was assayed using ATP and D-(+)-Galactose (Sigma-Aldrich cat# G0750) as substrates. Promega Kinase-Glo Plus (cat# V3774) technology was used to detect the residual ATP following kinetic reaction. Briefly, the Kinase-Glo Plus contains Ultra-Glo [1] luciferase and D-luciferin which generates a bioluminescence signal from the remaining ATP. Kinase reactions with and without GALK were used as negative and positive controls together with Protein Tyrosine Phosphatase CD45 inhibitor (EMD Bioscience cat# 540215) which is shown to inhibit GALK activity.
NCGC Assay Protocol Summary: Three uL/well of ATP-buffer solution (35 uM ATP, 20mM HEPES pH8.0, 5 mM MgCl2, 60 mM NaCl, 1 mM DTT, 0.01% BSA final concentration) was dispensed into 1536-well, assay plates (Greiner, solid white medium-binding plates) with Aurora Discovery BioRAPTR Flying Reagent Dispenser (FRD; Beckton-Dickenson). Compound and control solution (23 nL) was transferred to the assay plate using the Kalypsys 1536-pin tool apparatus. One uL/well GALK-galactose solution (5 nM GALK, 100 uM galactose, 20 mM HEPES pH8.0, 5 mM MgCl2, 60 mM NaCl, 1 mM DTT, 0.01% BSA final concentration) was then added using the FRD yielding a total kinase reaction volume of 4 uL/ well. After 1 hour of room temperature incubation, 4 uL Kinase-Glo Plus reagent was added for a final assay volume of 8 uL/well. Luminescence was detected with the ViewLux plate reader (Perkin Elmer, Waltham, MA) after 2 min incubation using a 1 sec exposure time and 2x binning.
(In general: Kinase-Glo measures the ATP left after a reaction by luminescence.)
On to `O=C1CCCC2=C1C(c1ccncc1Cl)N=C(Nc1nc3ccccc3o1)N2` (configuration not stated), for which the Potency was 15.3 µM (active).
On to `O=C1CCCC2=C1C(c1ccccc1Cl)N=C(Nc1nc3ccccc3o1)N2` (configuration not stated), for which the Potency is 2.66 µM (active).
As to `Cc1ccc(C2N=C(Nc3nc4ccccc4o3)NC3=C2C(=O)CCC3)s1` (configuration not stated), the Potency is 61.1 µM (active).
On to `O=C1CCCC2=C1C(c1cccc(Oc3ccccc3)c1)N=C(Nc1nc3ccccc3o1)N2` (configuration not stated), for which the Potency result is “inactive”.
Turning to `COc1cccc(C2N=C(Nc3nc4ccccc4o3)NC3=C2C(=O)CCC3)c1` (configuration not stated), the Potency is 18.8 µM (active).
`O=C1CCCC2=C1[C@@]1(CCC(c3ccccc3)C1)N=C(Nc1nc3ccccc3o1)N2` (some centres not stated): the Potency result was “inactive”.
Regarding `Cc1nc(Nc2nc3ccccc3o2)nc2c1CCCC2`, the Potency result was “inactive”.
With `O=C1CCCC2=C1C(c1ccccc1C(F)(F)F)N=C(Nc1nc3ccccc3o1)N2` (configuration not stated), the Potency was 12.2 µM (active).
In the case of `CC(C)c1nc(Nc2nc3ccccc3o2)nc2c1CCCC2` it was “inactive”; in that of `O=C1CCCC2=C1C(c1ccccc1)N=C(Nc1nc3ccccc3o1)N2` (configuration not stated), 34.3 µM (active); in that of `CC(C)(C)C(=O)Nc1ccc2c(c1)C(=O)C(=O)c1ccccc1-2`, 2.59 µM (active).
In the case of `Cc1ccc(N(CC(=O)Nc2ccc(OC(F)(F)F)cc2)S(=O)(=O)c2c(C)noc2C)cc1` it was “inactive”.
